Where “and” joins values, the source holds several entries; their conditions need not be identical. Equal entries are not always repeated. Records with an inconclusive call do not appear. A call without a number means that no potency is given here. Calls of active or inactive are those of the source. Unless noted, calls follow the shape of the dose curve; as a rule, active = well fitted curve in the direction sought with a large enough effect; inconclusive = small, poorly fitted or top-dose-only effect, or another doubt; inactive = no such curve, though single readings can be large; an effect the other way counts as inactive or inconclusive.
Tests used:
[1] = P-glycoprotein substrates identified in KB-8-5-11 adenocarcinoma cell line, qHTS therapeutic library screen (AID 1346987); also: nearly all actives have a fitted effect of over 65% in size; also: potency is read from the fitted curve at half-maximal effect
Summary of the method: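 Steps: plate 500 KB-8-5-11 cells/well in DMEM + 10% FCS (colchicine removed); pin compounds in dose-response; incubate 72 h, 37 degree C, 5% CO2; add CellTiter-Glo, 5 min; read luminescence.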

[2] = NS1 protein of Zika virus - qHTS assay to identify small molecule inhibitors in human HEK 293 cells (AID 1347053); also: series mostly up to about 46 µM; nearly all actives have a fitted effect of over 55% in size
Summary of the method: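 HEK 293 cells pretreated with compound for 1 h, then infected with ZIKV MR766 (MOI 0.5) for 24 h at 37 C. NS1 detected by TR-FRET with two anti-NS1 antibodies; normalized to uninfected (0%) and infected (100%) wells.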

[3] = molecular target: T1, Tyrosine-protein phosphatase non-receptor type substrate 1 (Homo sapiens) + Leukocyte surface antigen CD47 (Homo sapiens) (UniProt P78324+Q08722); assay: CD47-SIRPalpha protein protein interaction - LANCE assay qHTS validation (AID 1347057; active = well fitted curve in the direction sought with a large enough effect in the signal ratio, with a control signal flat, not every such curve was filed as active; the % refers to the signal ratio; also: series mostly up to about 38 µM)
T1 sequence (P78324 whole entry, looked up): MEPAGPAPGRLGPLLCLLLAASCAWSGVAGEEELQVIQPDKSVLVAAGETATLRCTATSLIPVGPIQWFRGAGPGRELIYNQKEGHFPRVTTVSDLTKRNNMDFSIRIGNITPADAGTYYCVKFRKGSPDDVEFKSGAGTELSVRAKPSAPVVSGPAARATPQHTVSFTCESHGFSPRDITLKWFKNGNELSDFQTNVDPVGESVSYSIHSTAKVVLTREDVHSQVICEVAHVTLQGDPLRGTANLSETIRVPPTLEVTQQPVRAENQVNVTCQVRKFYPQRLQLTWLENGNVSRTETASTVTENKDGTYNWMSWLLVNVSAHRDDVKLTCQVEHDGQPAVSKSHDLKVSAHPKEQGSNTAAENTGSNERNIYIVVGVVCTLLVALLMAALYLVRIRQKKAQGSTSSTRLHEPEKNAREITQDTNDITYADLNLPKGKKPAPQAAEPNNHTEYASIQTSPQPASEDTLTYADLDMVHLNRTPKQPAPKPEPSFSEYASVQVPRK
T1 sequence (Q08722 whole entry, looked up): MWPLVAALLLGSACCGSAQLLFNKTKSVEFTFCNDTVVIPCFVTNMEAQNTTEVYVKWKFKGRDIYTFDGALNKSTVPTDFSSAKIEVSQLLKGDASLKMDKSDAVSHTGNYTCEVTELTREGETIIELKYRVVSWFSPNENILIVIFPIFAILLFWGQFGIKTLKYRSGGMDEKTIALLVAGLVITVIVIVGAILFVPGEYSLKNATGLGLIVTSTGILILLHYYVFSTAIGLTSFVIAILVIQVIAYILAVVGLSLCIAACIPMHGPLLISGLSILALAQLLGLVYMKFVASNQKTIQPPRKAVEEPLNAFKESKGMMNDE
Summary of the method: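 First, His-tagged CD47 and Eu-labelled anti-His antibody met the compound for 30 min; next, site-specifically biotinylated SIRPalpha was added for 30 min; finally streptavidin-APC was added before reading the TR-FRET ratio.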

[4] = molecular target: T1, Tyrosine-protein phosphatase non-receptor type substrate 1 (Homo sapiens) + Leukocyte surface antigen CD47 (Homo sapiens); assay: CD47-SIRPalpha protein protein interaction - Alpha assay qHTS validation (AID 1347059);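 also: bead proximity luminescence from CD47 binding SIRPalpha after compound preincubation with SIRPalpha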
Summary of the method: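 Binding is measured by AlphaScreen proximity: Ni-NTA acceptor beads capture His-CD47, streptavidin donor beads capture biotin-SIRPalpha. Each of three additions (SIRPalpha with compound, CD47, beads) incubates 30 min at room temperature protected from light.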

[5] = qHTS of pediatric cancer cell lines to identify multiple opportunities for drug repurposing: Primary screen for SJ-GBM2 cells (AID 1347091); also: potency is read from the fitted curve at half-maximal effect
Summary of the method: (§1)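 Cell viability, CellTiter-Glo luminescence; 500-1,000 cells/well, 8- or 11-point titration, 48 h compound exposure at 37 degrees C, 5% CO2. Controls: DMSO neutral, bortezomib 2.3 µM final as positive.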

[6] = qHTS of pediatric cancer cell lines to identify multiple opportunities for drug repurposing: Primary screen for A673 cells (AID 1347092); also: nearly all actives have a fitted effect of over 45% in size; also: potency is read from the fitted curve at half-maximal effect
Summary of the method: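 48 h compound exposure, A673, 500-1,000 cells/well, 37 degrees C/5% CO2. MIPE: 11-point, 0.78 nM-46 µM; NPC: 8-point, 0.59 nM-46 µM (final). Readout CellTiter-Glo luminescence after 15 min RT.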

[7] = qHTS of pediatric cancer cell lines to identify multiple opportunities for drug repurposing: Primary screen for SK-N-MC cells (AID 1347093); also: potency is read from the fitted curve at half-maximal effect
Summary of the method: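 Metabolically active cells were quantified by ATP-dependent luminescence (CellTiter-Glo, 15 min at room temperature) following 48 h treatment. Cells had been plated at 500-1,000 per well and settled for 5 h beforehand.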

[8] = qHTS of pediatric cancer cell lines to identify multiple opportunities for drug repurposing: Primary screen for BT-37 cells (AID 1347094); also: potency is read from the fitted curve at half-maximal effect
Summary of the method: (§2)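 Phenotypic viability qHTS, 48 h compound exposure, CellTiter-Glo luminescence read-out; multi-concentration dosing so that potency and efficacy derive directly from the primary screen's curves.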

[9] = qHTS of pediatric cancer cell lines to identify multiple opportunities for drug repurposing: Primary screen for NB-EBc1 cells (AID 1347095); also: potency is read from the fitted curve at half-maximal effect
Summary of the method: as §2

[10] = qHTS of pediatric cancer cell lines to identify multiple opportunities for drug repurposing: Primary screen for U-2 OS cells (AID 1347096); also: nearly all actives have a fitted effect of over 50% in size; also: potency is read from the fitted curve at half-maximal effect
Summary of the method: (§3)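 Cells (500-1,000/well) rested 5 h, then received compounds for 48 h; metabolically active cells were measured by CellTiter-Glo luminescence. Final concentrations spanned up to 46 µM (MIPE, 11-point) or 0.59 nM-46 µM (NPC, 8-point) in primary screens, 11-point in follow-ups.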

[11] = qHTS of pediatric cancer cell lines to identify multiple opportunities for drug repurposing: Primary screen for Saos-2 cells (AID 1347097); also: nearly all actives have a fitted effect of over 40% in size; also: potency is read from the fitted curve at half-maximal effect
Summary of the method: as §2

[12] = qHTS of pediatric cancer cell lines to identify multiple opportunities for drug repurposing: Primary screen for NB1643 cells (AID 1347099); also: nearly all actives have a fitted effect of over 50% in size; also: potency is read from the fitted curve at half-maximal effect
Summary of the method: as §2

[13] = Natriuretic polypeptide receptor (hNpr1) antagonism - Pilot counterscreen GloSensor control cell line (AID 1347045; calls by dose curve; also: series mostly up to about 38 µM)
Summary of the method: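 Luminescence was read before and 20 min after adding 50 uM SNP, which stimulates soluble guanylyl cyclase. The HEK293 cells expressing the GloSensor cGMP sensor had been preloaded with 2% reagent for 2 h and treated with compound.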

[14] = molecular target: Atrial natriuretic peptide receptor 1 (Homo sapiens) (UniProt P16066); assay: Natriuretic polypeptide receptor (hNpr1) antagonism - Pilot screen (AID 1347049; calls by dose curve;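 also: agonist-evoked cGMP luminescence read 20 min after hNppA addition; series mostly up to about 58 µM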)
Sequence of Atrial natriuretic peptide receptor 1 (Homo sapiens) (P16066 whole entry, looked up): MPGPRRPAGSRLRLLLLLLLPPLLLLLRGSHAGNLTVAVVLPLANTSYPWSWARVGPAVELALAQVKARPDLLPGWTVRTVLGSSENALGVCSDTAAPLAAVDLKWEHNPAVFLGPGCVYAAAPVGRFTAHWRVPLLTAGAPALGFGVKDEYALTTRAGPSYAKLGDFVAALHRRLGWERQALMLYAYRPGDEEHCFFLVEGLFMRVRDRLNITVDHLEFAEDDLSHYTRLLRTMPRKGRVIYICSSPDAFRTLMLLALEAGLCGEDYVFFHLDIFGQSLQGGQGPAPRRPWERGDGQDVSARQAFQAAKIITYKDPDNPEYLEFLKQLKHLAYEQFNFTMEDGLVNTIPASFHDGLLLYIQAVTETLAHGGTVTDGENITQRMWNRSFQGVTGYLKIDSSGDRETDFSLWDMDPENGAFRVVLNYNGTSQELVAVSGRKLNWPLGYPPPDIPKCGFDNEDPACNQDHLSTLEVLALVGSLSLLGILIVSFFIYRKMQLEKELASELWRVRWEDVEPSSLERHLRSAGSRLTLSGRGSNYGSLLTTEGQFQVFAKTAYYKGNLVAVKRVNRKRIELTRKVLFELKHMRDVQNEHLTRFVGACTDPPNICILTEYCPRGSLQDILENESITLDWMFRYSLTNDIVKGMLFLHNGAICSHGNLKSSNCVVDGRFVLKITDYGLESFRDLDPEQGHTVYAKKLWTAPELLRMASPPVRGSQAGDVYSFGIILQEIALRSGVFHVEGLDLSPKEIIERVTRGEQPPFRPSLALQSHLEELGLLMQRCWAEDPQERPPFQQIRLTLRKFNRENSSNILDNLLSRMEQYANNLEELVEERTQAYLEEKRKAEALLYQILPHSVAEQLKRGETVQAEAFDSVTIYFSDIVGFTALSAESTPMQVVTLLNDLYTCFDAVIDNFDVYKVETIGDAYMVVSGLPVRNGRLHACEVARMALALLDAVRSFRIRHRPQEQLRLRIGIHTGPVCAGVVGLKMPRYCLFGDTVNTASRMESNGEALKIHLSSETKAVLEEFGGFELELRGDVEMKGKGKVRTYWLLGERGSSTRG
Summary of the method: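 Readout is cGMP-driven firefly luciferase luminescence in HEK293 cells carrying hNpr1 and a PDE5-domain GloSensor, read before and 20 min after 0.1 nM hNppA stimulation. Cells had 2% substrate reagent for 2 h and test compound for 30 min.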

[15] = molecular target: Atrial natriuretic peptide receptor 2 (Homo sapiens) (UniProt P20594); assay: Natriuretic polypeptide receptor (hNpr2) antagonism - Pilot subtype selectivity assay (AID 1347050; calls by dose curve)
Sequence of Atrial natriuretic peptide receptor 2 (Homo sapiens) (P20594 whole entry, looked up): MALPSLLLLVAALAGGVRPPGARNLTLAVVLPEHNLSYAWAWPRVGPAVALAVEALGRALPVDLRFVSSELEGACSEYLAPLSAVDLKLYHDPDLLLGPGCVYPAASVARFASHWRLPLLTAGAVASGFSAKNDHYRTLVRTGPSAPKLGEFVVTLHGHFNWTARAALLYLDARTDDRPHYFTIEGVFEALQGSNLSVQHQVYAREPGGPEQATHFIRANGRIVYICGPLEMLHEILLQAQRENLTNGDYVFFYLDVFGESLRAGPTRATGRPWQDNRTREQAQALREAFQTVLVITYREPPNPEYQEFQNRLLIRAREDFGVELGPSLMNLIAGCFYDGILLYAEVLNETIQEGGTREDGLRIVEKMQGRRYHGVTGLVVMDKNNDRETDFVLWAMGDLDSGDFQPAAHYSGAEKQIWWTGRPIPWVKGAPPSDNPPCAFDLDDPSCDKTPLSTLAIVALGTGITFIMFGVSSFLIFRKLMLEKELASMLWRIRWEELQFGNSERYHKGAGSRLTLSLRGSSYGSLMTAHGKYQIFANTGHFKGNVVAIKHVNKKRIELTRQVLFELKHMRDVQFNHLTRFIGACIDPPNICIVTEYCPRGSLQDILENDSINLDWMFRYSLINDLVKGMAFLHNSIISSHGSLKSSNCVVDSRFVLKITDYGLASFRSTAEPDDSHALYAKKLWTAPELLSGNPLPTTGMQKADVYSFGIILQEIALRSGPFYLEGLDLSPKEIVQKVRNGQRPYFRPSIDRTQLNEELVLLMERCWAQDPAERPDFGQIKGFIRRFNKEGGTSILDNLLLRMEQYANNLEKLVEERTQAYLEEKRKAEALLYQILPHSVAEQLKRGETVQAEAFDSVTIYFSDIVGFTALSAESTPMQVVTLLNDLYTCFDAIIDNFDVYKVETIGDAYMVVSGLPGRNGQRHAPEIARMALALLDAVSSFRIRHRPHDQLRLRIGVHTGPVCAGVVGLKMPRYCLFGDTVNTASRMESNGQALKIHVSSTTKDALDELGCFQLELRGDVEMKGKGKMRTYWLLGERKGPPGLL
Summary of the method: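 Pilot selectivity screen against hNpr2: HEK293 cGMP-sensor cells are treated with LOPAC1280 compounds, then with hNppC peptide at 1 nM final. The cGMP-driven luminescence change over 20 min at room temperature is the read-out.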

[16] = molecular target: T1, Tyrosine-protein phosphatase non-receptor type substrate 1 (Homo sapiens) + Leukocyte surface antigen CD47 (Homo sapiens); assay: CD47-SIRPalpha protein protein interaction - HTRF assay qHTS validation (AID 1347058; active = well fitted curve in the direction sought with a large enough effect in the signal ratio, not every such curve was filed as active; the % refers to the signal ratio;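 also: recombinant soluble extracellular CD47 with His tag and biotinylated SIRPalpha domains; series mostly up to about 38 µM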)
Summary of the method: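 TR-FRET read (Ch1/Ch2 ratio) of soluble extracellular CD47 and Avi-biotinylated SIRPalpha domains in PBS pH 7.4 with 0.05% IGEPAL; 7-point compound titration. Sequential 30 min room-temperature steps; non-biotinylated SIRPalpha as control inhibitor.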

[17] = molecular target: Parathyroid hormone/parathyroid hormone-related peptide receptor (Homo sapiens) (UniProt Q03431); assay: qHTS for PTHR1 Agonists: Optimization Screen against the NCGC LOPAC library (AID 1347079);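 also: GloSensor cAMP luminescence in HEK-293 GP2 cells expressing human PTHR1 with IBMX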
Sequence of Parathyroid hormone/parathyroid hormone-related peptide receptor (Homo sapiens) (Q03431 whole entry, looked up): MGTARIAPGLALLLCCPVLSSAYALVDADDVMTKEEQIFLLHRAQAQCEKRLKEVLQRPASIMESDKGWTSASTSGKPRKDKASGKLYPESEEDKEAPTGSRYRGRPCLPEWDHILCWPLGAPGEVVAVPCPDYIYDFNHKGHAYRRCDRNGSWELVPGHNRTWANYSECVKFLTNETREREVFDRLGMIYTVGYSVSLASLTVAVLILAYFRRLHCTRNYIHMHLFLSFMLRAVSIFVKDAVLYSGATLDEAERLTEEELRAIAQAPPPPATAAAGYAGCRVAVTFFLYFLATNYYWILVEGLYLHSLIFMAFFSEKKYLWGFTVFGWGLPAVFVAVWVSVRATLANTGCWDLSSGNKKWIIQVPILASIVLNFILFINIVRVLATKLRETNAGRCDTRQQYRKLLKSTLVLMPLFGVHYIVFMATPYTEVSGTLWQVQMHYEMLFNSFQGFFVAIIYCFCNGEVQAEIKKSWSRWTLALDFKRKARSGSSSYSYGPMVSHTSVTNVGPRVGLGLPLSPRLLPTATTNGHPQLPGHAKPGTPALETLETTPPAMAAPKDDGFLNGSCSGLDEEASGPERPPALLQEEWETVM
Summary of the method: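 Agonist readout: GloSensor cAMP luminescence, read after 15 min at room temperature. HEK-293-derived GP2 line carries PTHR1; compounds tested as a titration for 1 hr at 37C in presence of IBMX. M-PTH (1-15) served as control.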

[18] = qHTS of pediatric cancer cell lines to identify multiple opportunities for drug repurposing: Primary screen for TC32 cells (AID 1347089); also: nearly all actives have a fitted effect of over 60% in size; also: potency is read from the fitted curve at half-maximal effect
Summary of the method: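 In the primary qHTS, MIPE compounds were tested at 11 concentrations (0.78 nM to 46 µM) and NPC compounds at 8 (0.59 nM to 46 µM) on TC32 cells for 48 h. CellTiter-Glo luminescence gave viability.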

[19] = qHTS of pediatric cancer cell lines to identify multiple opportunities for drug repurposing: Primary screen for DAOY cells (AID 1347090); also: nearly all actives have a fitted effect of over 55% in size; also: potency is read from the fitted curve at half-maximal effect
Summary of the method: as §1

[20] = qHTS of pediatric cancer cell lines to identify multiple opportunities for drug repurposing: Primary screen for SK-N-SH cells (AID 1347098); also: nearly all actives have a fitted effect of over 65% in size
Summary of the method: as §3

SMILES | Potency [1] | Potency [2] | outcome [3] | outcome [4] | Potency [5] | Potency [6] | Potency [7] | Potency [8] | Potency [9] | Potency [10] | Potency [11] | Potency [12] | outcome [13] | outcome [14] | Potency [15] | outcome [16] | outcome [17] | Potency [18] | Potency [19] | Potency [20]
CS(=O)(=O)c1cccc(CNc2nc(Nc3ccc4c(c3)CCC(=O)N4)ncc2C(F)(F)F)c1 | inactive | inactive | inactive | inactive | 10.5 µM (active) | 14.8 µM (active) | 7.43 µM (active) | 27.3 µM (active) | 14.8 µM (active) | 18.7 µM (active) | 16.6 µM (active) | 16.6 µM (active) | – | – | – | – | – | – | – | –
O=C1CCc2cc(OCCCCc3nnnn3C3CCCCC3)ccc2N1 | inactive | inactive | inactive | inactive | inactive | inactive | – | inactive | inactive | inactive | inactive | – | inactive | inactive | inactive | inactive | inactive | inactive | inactive | –
Clc1cccc(Cl)c1NC1=NCCN1 | inactive | inactive | inactive | inactive | inactive | inactive | inactive | inactive | inactive | inactive | inactive | inactive | inactive | inactive | inactive | inactive | inactive | inactive | inactive | inactive
Cn1cnc([N+](=O)[O-])c1Sc1ncnc2nc[nH]c12 | 4.61 µM (active) and 2 µM (active) and 833 nM (active) | – | inactive | inactive | – | 762 nM (active) and 1.06 µM (active) and 1.18 µM (active) | inactive | 994 nM (active) and 1.38 µM (active) and 1.53 µM (active) | – | – | inactive | 12.1 µM (active) | inactive | inactive | inactive | – | inactive | 10.8 µM (active) and 10.5 µM (active) and 16.5 µM (active) | 1.91 µM (active) and 6.68 µM (active) and 5.9 µM (active) | –
Cc1cccc(-c2[nH]c(C(C)(C)C)nc2-c2ccc3nccnc3c2)n1 | 8.2 µM (active) | – | inactive | inactive | – | 14.8 µM (active) | 10.5 µM (active) | 19.3 µM (active) | – | – | 1.66 µM (active) | 16.6 µM (active) | inactive | inactive | inactive | – | inactive | 13.1 µM (active) | – | –
c1ccc([C@H]2CN3CCSC3=N2)cc1 | inactive | inactive | inactive | inactive | inactive | inactive | inactive | inactive | inactive | inactive | inactive | – | inactive | – | inactive | inactive | inactive | inactive | inactive | inactive
CC(C)NCC(O)COc1ccc(COCCOC(C)C)cc1 (centres undefined) | inactive | inactive | inactive | inactive | inactive | inactive | inactive | inactive | inactive | inactive | inactive | inactive | inactive | inactive | inactive | inactive | inactive | inactive | inactive | inactive

Reference: PubChem BioAssay (NCATS)
